Screen size: about 1,000 compounds; about 390 (39%) were called active. Not shown: some 8% with an inconclusive outcome. A selection follows. Unmarked numbers belong to inactive results. Cut-off read from the data, not from the text of the source: active = inhibition above about 48%; inconclusive = no clear call, values can overlap the other calls; inactive = below that.

This assay addresses Gag-Pol polyprotein (Human immunodeficiency virus type 1 group M subtype B (isolate HXB2)) (UniProt P04585). As to the kind of experiment: HIV-1 RT RNase H inhibitors, retest, confirmation, biochemical (AID 651). The note with it: Recombinant RT RNase H, fluorescent RNA/DNA duplex cleavage; at 10 µM; hits give high values.
For `CC1CCc2c(sc(NC(=O)c3ccc(Cn4cc(Br)cn4)o3)c2C(N)=O)C1` (stereo not given), the inhibition (commonly the drop in the measured response relative to a control, in per cent) was 59.9% (active).

Take `CCN(CC)c1ccc2oc(=O)c(C)nc2c1`: the inhibition was 0.308%.

Take `Fc1ccc(-c2ccc(-c3nn4c(-c5ccco5)nnc4s3)o2)cc1`: the inhibition was 48.4% (active).

In the case of `COC(=O)Nc1nc2ccc(Sc3ccccc3)cc2[nH]1`, the inhibition was 33.9%.

As to `Nc1ccc(-c2nnc(-c3ccc(-c4ccccc4)cc3)o2)cc1`, the inhibition is 63.3% (active).

For the molecule `CCOC(=O)c1sc(=S)n2c1[nH]c(=O)c1ccc(C(=O)OC)cc12`, the inhibition is 73.8% (active).

As for `CCC(C)(C)NC(=O)C(c1cccn1C)N(Cc1ccc(C)cc1)C(=O)Cn1nnc2ccccc21` (stereo not given), the inhibition was -5.01%.

As to `c1ccc(Cc2nn3c(Cn4cnc5ccccc54)nnc3s2)cc1`, the inhibition was 59.7% (active).

`c1ccc(CSc2nnc(-c3ccco3)c(-c3ccco3)n2)cc1`: the inhibition was 42.2%.

Consider `CC(C)CNC(=O)C1CCCN(S(=O)(=O)c2ccc(-n3cnnn3)cc2)C1` (stereo not given), for which the inhibition was 40.6%.

`Cc1ccc2cccc(O)c2[n+]1[O-]`: the inhibition is 43.9%.

Take `CCCc1nc2ccccc2c(=O)n1/N=C/c1ccc(O)c(O)c1`: the inhibition is 74.1% (active).

`COc1ccc(CCn2c(=N)c(C(=O)NCc3ccco3)cc3c(=O)n4cccc(C)c4nc32)cc1`: the inhibition was 1.96%.

Turning to `CC(C)C1N=C2c3ccccc3N=C(SCC(=O)c3ccc(O)c(O)c3)N2C1=O` (stereo not given), the inhibition was 64.7% (active).

Take `CCOC(=O)N1CCN(CC(=O)c2ccc3c(c2)CCN3)CC1`: the inhibition was 15.5%.

As to `CCOc1ccc2[nH]c(=O)c(CN(CCCO)C(C)=O)cc2c1`, the inhibition was 15.8%.

For `Cc1cccc(-n2c(N)c(C(=O)N3CCN(C)CC3)sc2=S)c1`, the inhibition is 67% (active).

Take `Cc1ccc(-n2c(N)c(C(=O)N3CCOCC3)sc2=S)c(C)c1`: the inhibition is -4.07%.

As to `CCC(C)Sc1nc2c(c(=O)[nH]c(=O)n2C)n1CC(O)COc1cccc2ccccc12` (stereo not given), the inhibition is 68.7% (active).

As for `CCC1=[N+]([O-])C(C)(/C(C)=N\O)N(O)C1(C)C` (stereo not given), the inhibition is 32%.

As to `Cc1nc(C)c(C(=O)Nc2cccc(C)c2C)o1`, the inhibition is 14.1%.

Take `Clc1ccccc1CSc1nnc(-c2ccco2)c(-c2ccco2)n1`: the inhibition is 18.5%.

As for `CCCc1nnc(NC(=O)CN2C(=O)c3ccccc3S2(=O)=O)s1`, the inhibition is 60.4% (active).

As to `Cc1noc(C)c1CSc1nc2cc(S(=O)(=O)N3CCOCC3)ccc2o1`, the inhibition is 61% (active).

In the case of `Cc1ccnc(-n2sc3ccccc3c2=O)n1`, the inhibition is 60% (active).

Take `Cc1ccnc(N2CCCC(C(=O)Nc3cc(F)ccc3C)C2)n1` (stereo not given): the inhibition is 9.38%.

Consider `Cc1ccc(-n2nc(-c3ccco3)cc2C(=O)NCc2cccnc2)cc1`, for which the inhibition is -3.12%.

For the molecule `Cc1ccc2c(c1)sc1ncc(NC(=O)c3ccccc3)c(=O)n12`, the inhibition was 46.4%.

Turning to `COc1ccc(N2C(=O)CN=C2Nc2cccc(C)c2C)cc1OC`, the inhibition was 42.9%.

Regarding `CCN(CC)S(=O)(=O)c1ccc2nc(COC(=O)c3n[nH]c4ccccc34)[nH]c2c1`, the inhibition is 29.7%.

As for `COC(=O)N(c1ccc(OC)cc1)P1(=S)OCCC(C)O1` (stereo not given), the inhibition was 57.7% (active).

For `CCCC(=O)N1CCc2[nH]c3ccccc3c2C1`, the inhibition is -2.83%.

On to `CCCCOC(=O)CNc1nnc(SCC(=O)OCC)[nH]c1=O`, for which the inhibition is 43.7%.

With `COc1ccc(OC)c(Nc2nc(-c3ccc(O)c(O)c3)cs2)c1`, the inhibition was 77.2% (active).

Consider `Fc1ccc(-c2nnc3sc(-c4ccc5c(c4)OCO5)nn23)cc1`, for which the inhibition is 94.9% (active).

Regarding `Cc1csc(NC(=O)NC2(C(F)(F)F)Oc3ccccc3O2)n1`, the inhibition was 33.8%.

For `CCc1c(C)[nH]c(=S)c(C#N)c1C`, the inhibition is -2.67%.

Turning to `CCc1nnc(NC(=O)CSc2nnc(COc3ccc(C#N)cc3)n2-c2ccccc2)s1`, the inhibition is 19.2%.

For `CN(c1ccccc1)c1ccc(/C=c2\s/c(=C(/C#N)C(=O)C(C)(C)C)n(Cc3ccco3)c2=O)cc1`, the inhibition was 50.5% (active).

In the case of `O=C(Nc1nc(-c2ccncc2)cs1)C1COc2ccccc2O1` (stereo not given), the inhibition is 69.2% (active).

`O=C(NCc1ccccn1)c1ccc2nc(-c3ccco3)c(-c3ccco3)nc2c1`: the inhibition is 2.46%.

In the case of `COc1cc(C(=O)Nc2oc(-c3ccccc3)c(-c3ccccc3)c2C#N)cc(OC)c1OC`, the inhibition was 53.6% (active).

Take `O=C(Nc1cc(N2CCOCC2)ncn1)NC1(C(F)(F)F)Oc2ccc(Cl)cc2O1` (stereo not given): the inhibition was -8.24%.

Turning to `COc1cccc(-c2nnc(NC(=O)c3ccc(S(=O)(=O)N(CC(C)C)CC(C)C)cc3)o2)c1`, the inhibition was 74.9% (active).

Turning to `CCCCCn1c(SCCC(C)C)nc2c1c(=O)[nH]c(=O)n2C`, the inhibition was 17.3%.

On to `NC(=O)Cn1c(=O)oc2ccccc21`, for which the inhibition is 35.5%.

In the case of `COC(=O)C1=C(C)NC2=C(C(=O)c3ccccc32)C1c1ccc(-c2ccc(C(=O)O)cc2)o1` (stereo not given), the inhibition is 5.29%.

Consider `COc1ccc(Nc2oc(-c3ccccc3Cl)nc2C#N)cc1`, for which the inhibition was 3.03%.

For `COc1ccc(Cc2nnc(NC(=O)Cc3cccs3)s2)cc1`, the inhibition was 22.2%.

In the case of `Cc1cc(C(F)(F)F)nn1-c1nc(-c2ccco2)cc(C(F)(F)F)n1`, the inhibition was 38%.
